# Screens (PubChem BioAssay)
# Compounds with a hit are over-represented: about 0.61% of the library has one in this group of screens.
# Mtb bLac sens: beta-lactam sensitization of Mtb H37Rv, H37Rv; inhibition, % at 25 µM; M. tuberculosis H37Rv growth with meropenem, percent inhibition; AID 434955, 2010; actives 0.27% (n = 330,000); call rule not given here;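 also: growth measured after seven days incubation then overnight dye step; 0% = bacteria only wells and 100% = bacteria with antibiotic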
# RN4220 kill: growth inhibition of S. aureus RN4220, primary screen, OD600 | AID 1259311, 2017 | 16 h | actives 0.33% (n = 330,000) | inhibition, % (concentration not given with the values); in the data active = inhibition above about 85%;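 also: plate controls were untreated cells for no effect and reference antibiotic for full effect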
# Mtb hypoxia inh: PubChem AID 1159583. M. tuberculosis hypoxia-regulated fluorescent reporter, fluorescence. actives 0.1% (n = 300,000). fluorescence inhibition, % (test concentration not listed); in the data active = fluorescence inhibition mostly above about 23%, no sharp cut-off; inactive = mostly below about 17%
# Sa ugtP lethal: growth inhibition of ugtP-null S. aureus, primary screen, RN4220 ugtP deletion, OD600. 16 h. AID 1259309, 2017. actives 0.54% (n = 330,000). growth inhibition, % (concentration not given with the values); in the data active = growth inhibition above about 68%;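 also: plate controls were untreated wells for no effect and antibiotic for full effect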
# * = called active by the depositor; nt = no result shown; + = active, no number.
SMILES,Mtb bLac sens,RN4220 kill,Mtb hypoxia inh,Sa ugtP lethal
O=C(NN=Cc1ccc([N+](=O)[O-])o1)c1cc2c(ccc3ccccc32)o1,nt,98*,-6,99*
CC(C)(C)c1ccc(OCC(=O)NNC(=S)NC(=O)c2ccco2)c(Br)c1,94,99*,-3,98*
CS(=O)(=O)N1CCN(c2ccccc2NC(=O)c2ccc([N+](=O)[O-])o2)CC1,1,100*,9,88
COc1cccc(CSc2nc3ccccc3cc2C=O)c1,21,-6,nt,98*
CC(=NNC(=O)C1CC1)c1ccc(C)c(C)c1,nt,5,0,0
Cc1ccc2nc(N3C(=O)C(O)=C(C(=O)c4ccc(C)o4)C3c3ccc(O)cc3)sc2c1 (configuration not stated),57,44,0,87*
CCOc1cc(CNCCSc2nnnn2C)cc(Br)c1OCc1ccccc1F,50,3,3,4
COc1ccc(N2CC(C(=O)NN=Cc3cc([N+](=O)[O-])ccc3O)CC2=O)cc1 (configuration not stated),nt,90*,9,77
Cc1ccc(S(=O)(=O)N2C(c3cccc(Cl)c3)CC=C(C(=O)O)C2c2cccc(Cl)c2)cc1 (configuration not stated),nt,32,14,59
CC(=NNC(=O)c1nnn(-c2nonc2N)c1-c1ccccc1)c1cccnc1,nt,4,-7,4
COc1cccc(-c2ccc(C#N)c(SCC(=O)NCCc3cccc(Cl)c3)n2)c1,4,5,-3,85*
COC(=O)CN1C(=O)C2C(c3ccc(C)o3)N3C(=O)CN(Cc4ccc(-c5ccccc5)cc4)C(=O)[C@@]3(C)C2C1=O (some centres not stated),nt,4,8,-2
CCCCCC1CC(=NO)C=C(C)C1C(=O)OC (configuration not stated),nt,4,9,4
CCOc1ccc2nc(N3C(=O)/C(=C/c4ccccc4)NC3=S)sc2c1,59,8,4,94*
COc1ccc(-c2nn(-c3ccccc3)cc2C(=O)N/N=C/c2ccc([N+](=O)[O-])o2)cc1,2,nt,nt,nt
CCOC(=O)C1=CCC(c2cc3cc(OC)ccc3n2C)N(S(=O)(=O)c2ccc(C)cc2)C1C(=O)OCC (configuration not stated),nt,10,11,7
Nc1nc(-c2ccccc2)cn1N=Cc1ccccc1,nt,0,5,-17
CNc1nc(-c2ccccn2)nnc1-c1ccccc1,93,0,nt,4
CN(C)S(=O)(=O)c1cccc(NC(=S)Nc2ccc(Cl)cc2Cl)c1,5,8,1,-16
Cc1ccc(C(=O)Nc2nnc(-c3ccncc3)o2)cc1,95,-5,-9,9
C(C#CCCCCCCCCC[n+]1ccccc1)#CCCCCCCCCC[n+]1ccccc1,100,100*,nt,101*
CCOc1ccccc1CNS(=O)(=O)c1ccc2[nH]c(=O)sc2c1,5,4,nt,46
CCCOC(=O)c1ccc(Oc2cn[nH]c2-c2ccc(OCC)cc2O)cc1,-2,-14,1,0
O=C(NN=Cc1cc(Cl)ccc1O)c1ccc(Br)cc1,nt,74,13,90*
CC1(C)C(=S)N(Cc2ccccc2)c2ccccc21,30,-4,15,86*
SMILES,Mtb bLac sens,RN4220 kill,Mtb hypoxia inh,Sa ugtP lethal
C[C@@]12C(=O)N(Cc3ccccc3)CC(=O)N1C1c3ccccc3OCC1C2c1ccccc1 (some centres not stated),nt,-4,-9,-16
O=C(NN=Cc1ccc(Cl)cc1Cl)Nc1ccccc1,nt,1,3,-3
OCCN1CCN(CCCN2c3ccccc3Sc3ccc(C(F)(F)F)cc32)CC1,72,-1,16,-6
CC(C)Oc1ccc(C=NNC(=O)C2CCCN2S(=O)(=O)c2ccc(Cl)cc2)cc1 (configuration not stated),nt,0,nt,0
O=C(N/N=C/c1cc(Cl)ccc1O)c1ccccc1Br,3,nt,nt,nt
CCn1nc(C)cc1-c1nnc(Sc2ncc([N+](=O)[O-])s2)n1C,3,48,16,91*
CNC(=S)Nc1ccc(-c2nc3ccc(C)cc3s2)cc1,73,-8,37*,-1
CNCCC(Oc1cccc2ccccc12)c1cccs1 (configuration not stated),nt,0,7,-4
CC(C)C[C@H](NC(=O)OC(C)(C)C)C(=O)NN=CC1=Cc2ccccc2OC1C (some centres not stated),nt,-9,-1,-31
CC(C)=CCc1c(O)cc2c(=O)c3ccc(O)cc3oc2c1O,-8,-3,nt,35
CC(C)c1ccc(C(=O)NN=Cc2cccc(Cl)c2Cl)cc1,nt,-7,nt,-6
C#CC[N+](C)(C)CCCCCCCCCC,1,1,2,93*
O=C(O)CCn1cc(C=C2SC(=S)NC2=O)c(-c2ccccc2)n1,nt,2,0,-6
CCOc1ccccc1C(=O)NN=Cc1ccoc1,nt,-1,0,-2
C=C(C)CSc1nc2sc3c(c2c(=O)n1C1CCCCC1)CCN(C)C3,92,100,13,+
O=C(NCC1CCCO1)C(=O)NN=Cc1ccc(OCc2ccccc2Cl)cc1 (configuration not stated),nt,3,nt,5
Cc1ccc(S(=O)(=O)N2CCOCC2)cc1NC(=O)C(c1ccc(Cl)cc1)C(C)C (configuration not stated),-2,89*,3,91*
COc1ccc(Cl)cc1NC(=O)C(C)OC(=O)Cn1cc(C(F)(F)F)ccc1=O (configuration not stated),2,2,27*,-2
CSc1nc(Cl)c(Cc2ccc(OCC(C)C)cc2)c(N2CCOCC2)n1,22,-3,2,94*
Cc1ccc2nc(-c3cccc(NS(C)(=O)=O)c3)cc(-c3ccccc3)c2c1,96,-4,5,94*
C=C1c2cccc(O)c2C(O)=C2C(=O)[C@]3(O)C(O)=C(C(N)=O)C(=O)[C@@H](N(C)C)[C@@H]3[C@@H](O)[C@H]12,79,100*,nt,99*
Nc1ccccc1C(=O)NNC1=C(C(=O)C(F)(F)F)CCC1,14,-2,5,52
COc1ccccc1C(=O)NNC1=C(C(=O)C(F)(F)F)CCC1,33,101*,-3,99*
COCCN=c1scc(-c2cccs2)n1N=Cc1ccc(O)c(O)c1O,nt,11,5,-9
O=C(NN=Cc1coc2ccccc2c1=O)c1ccncc1,nt,0,nt,-8
COc1ccc(NC(C)C(=O)NN=Cc2ccc([N+](=O)[O-])s2)cc1 (configuration not stated),nt,17,43*,22
COCc1cc(=O)n2[nH]cc(-c3ccccc3)c2n1,nt,6,6,2
CC(C)CC(=O)NC(=S)Nc1ccc(N2CCN(C(=O)c3cccs3)CC2)cc1,nt,9,nt,96*
Oc1ccccc1N=Cc1ccc[nH]1,99,12,81*,-1
Cc1cc2oc(=O)cc(-c3ccccc3)c2c(C)c1-c1ccc(O)cc1,nt,10,22,4
